According to PubChem BioAssay (NCATS):
Where “and” joins values, the source holds several entries; their conditions need not be identical. Equal values may be shown once. Results filed as inconclusive are left out. Calls of active or inactive are those of the source. Calls follow the shape of the dose curve; as a rule, active = well fitted curve in the direction sought with a large enough effect; inconclusive = small, poorly fitted or top-dose-only effect, or another doubt; inactive = no such curve, though single readings can be large; an effect the other way counts as inactive or inconclusive.

Experiments:
[1] = Viability qHTS for spleen associated tyrosine kinase inhibitor (SYKi) drug resistant MV4-11 cells (AID 1963824); also: nearly all actives have a fitted effect of over 35% in size; also: potency is read from the fitted curve at half-maximal effect
Summary of the method: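 SYK-inhibitor-resistant MV4-11 AML cells were seeded at 500 per well onto compound and cultured 72 hours (37 °C, 5% CO2). CellTiter-Glo was then added, and after 10 min at room temperature, luminescence gave viability.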

[2] = Quantitative highthroughput screen to assess conditional lethalithy of NOMO1 cells grown in RPMI1640 with untreated serum (RPMI+s) (AID 1963876); also: nearly all actives have a fitted effect of over 35% in size; also: potency is read from the fitted curve at half-maximal effect;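 as to Viability: 100% = DMSO wells and 0% = empty wells without cells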
Summary of the method: (§1)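 Each medium arm—HPLM with 10% dialyzed FBS, or RPMI1640 with 5 mM glucose and 10% untreated or dialyzed FBS—was screened against an 11-point, 3-fold compound titration for 48 h at 37 °C, with CellTiter-Glo luminescence as endpoint.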

[3] = Quantitative highthroughput screen to assess conditional lethalithy of NOMO1 cells grown in Human Plasma-Like Medium with dialyzed fetal bovine serum (HPLM+ds) (AID 1963878);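 also: 100% = DMSO wells and 0% = empty wells on each plate; nearly all actives have a fitted effect of over 35% in size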
Summary of the method: as §1

[4] = Quantitative highthroughput screen to assess conditional lethalithy of P12 Ichikawa cells grown in Human Plasma-Like Medium with dialyzed fetal bovine serum (HPLM+ds) (AID 1963879); conditions: Potency: viability; also: nearly all actives have a fitted effect of over 35% in size; also: potency is read from the fitted curve at half-maximal effect; as to Viability: series mostly up to about 46 µM
Summary of the method: as §1

[5] = Quantitative highthroughput screen to assess conditional lethalithy of P12 Ichikawa cells grown in RPMI1640 with dialyzed fetal bovine serum (RPMI+ds) (AID 1963880); conditions: Potency: P12-Ichikawa viability; also: nearly all actives have a fitted effect of over 35% in size; also: potency is read from the fitted curve at half-maximal effect;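 as to Viability: 100% = DMSO wells and 0% = empty wells on each plate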
Summary of the method: as §1

[6] = Quantitative highthroughput screen to assess conditional lethalithy of P12 Ichikawa cells grown in RPMI1640 with untreated serum (RPMI+s) (AID 1963881); conditions: Potency: viability; also: nearly all actives have a fitted effect of over 35% in size; also: potency is read from the fitted curve at half-maximal effect;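 as to Viability: series mostly up to about 46 µM; 100% = DMSO wells and 0% = empty wells without cells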
Summary of the method: as §1

[7] = Quantitative highthroughput screen to assess conditional lethalithy of SEM cells grown in Human Plasma-Like Medium with dialyzed fetal bovine serum (HPLM+ds) (AID 1963882); also: nearly all actives have a fitted effect of over 35% in size; also: potency is read from the fitted curve at half-maximal effect; as to Viability: series mostly up to about 46 µM
Summary of the method: as §1

[8] = Quantitative highthroughput screen to assess conditional lethalithy of SEM cells grown in RPMI1640 with unreated serum (RPMI+s) (AID 1963883); also: nearly all actives have a fitted effect of over 35% in size; also: potency is read from the fitted curve at half-maximal effect;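 as to Viability: 100% = DMSO wells and 0% = empty wells without cells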
Summary of the method: as §1

[9] = Quantitative highthroughput screen to assess conditional lethalithy of SEM cells grown in RPMI1640 with dialyzed fetal bovine serum (RPMI+ds) (AID 1963884); also: nearly all actives have a fitted effect of over 35% in size; also: potency is read from the fitted curve at half-maximal effect;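 as to Viability: series mostly up to about 46 µM; 100% = DMSO control wells and 0% = empty wells without cells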
Summary of the method: as §1

[10] = Cellular viability qHTS for adrenocortical cancer (ACC) cell line SW-13 (AID 1963989); conditions: SW-13 ACC cells viability, CellTiter-Glo, 48 h; activity (max response): hits give low values; also: nearly all actives have a fitted effect of over 65% in size; also: potency is read from the fitted curve at half-maximal effect;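 as to activity (max response): cells grown in serum-free medium with ITS supplement; % is scaled to controls: 0 for no effect and ±100 for the full control effect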
Summary of the method: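 SW-13 cells in ITS-supplemented serum-free DMEM were plated overnight, then exposed for 48 h at 37C to compound titrations (up to 46 uM final). Viability was read by CellTiter-Glo luminescence; four-parameter logistic fits gave IC50 and efficacy.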

[11] = Cellular viability qHTS for adrenocortical cancer (ACC) cell line NCI-H295R (AID 1963990); also: nearly all actives have a fitted effect of over 60% in size; also: potency is read from the fitted curve at half-maximal effect
Summary of the method: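 Luminescent ATP read-out (CellTiter-Glo, 20 min RT) after 48 h drug exposure of NCI-H295R cells; a titration up to 46 uM final. Data normalized to doxorubicin (100% inhibition) and DMSO (0%); 4-parameter fit gives IC50, max response.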

[12] = Quantitative highthroughput screen to assess conditional lethalithy of NOMO1 cells grown in RPMI1640 with dialyzed fetal bovine serum (RPMI+ds) (AID 1963877); also: nearly all actives have a fitted effect of over 30% in size; also: potency is read from the fitted curve at half-maximal effect;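 as to Viability: series mostly up to about 46 µM; 100% = DMSO control wells and 0% = empty wells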
Summary of the method: as §1

Nc1nc(OCc2ccccc2)c2[nH]cnc2n1
inactive: Potency [2] | Potency [3] | Potency [4] | Potency [5] | Potency [6] | Potency [7] | Potency [8] | Potency [9] | activity (max response) [10] -9.18% | Potency [11]
active: Potency [1] 20.9 µM

CCCCn1c(=O)n(Cc2ccccc2F)c(=O)c2[nH]c(Cc3ccc(NC(C)=O)cc3)nc21
active: Potency [1] 18.6 µM
inactive: Potency [2] | Potency [3] | Potency [4] | Potency [5] | Potency [6] | Potency [7] | Potency [8] | Potency [9] | activity (max response) [10] -3.74% | Potency [11]

FC(F)(F)c1ccc(Nc2nc3ccc(Oc4ccnc(-c5ncc(C(F)(F)F)[nH]5)c4)cc3[nH]2)cc1
inactive: Potency [2] | Potency [3]
active: Potency [1] 4.17 µM | Potency [7] 18700 nM | Potency [8] 18700 nM | Potency [9] 16600 nM | Potency [10] 22400 nM | Potency [11] 11200 nM

COc1cc2nccc(Oc3ccc(NC(=O)Nc4ccc(F)cc4F)c(F)c3)c2cc1OC
inactive: Potency [2] | Potency [3] | activity (max response) [10] -11.6%
active: Potency [1] 0.0517 µM | Potency [4] 23500 nM | Potency [7] 10.5 nM | Potency [8] 209 nM

C[C@@H]1CN(Cc2ccc(F)cc2)[C@@H](C)CN1C(=O)c1cc2c(C(=O)C(=O)N(C)C)cn(C)c2cc1Cl
inactive: Potency [2] | Potency [12] | Potency [4] | Potency [7]
active: Potency [1] 16.4 µM

c1cc(-c2sc(-c3ccncc3)c(-c3ccncc3)c2-c2ccncc2)ccn1
inactive: Potency [2] | Potency [12] | Potency [4] | Potency [5] | Potency [6] | activity (max response) [10] 2.5%
active: Potency [1] 18.6 µM | Potency [7] 2960 nM | Potency [8] 2350 nM | Potency [9] 2640 nM

CN(C)c1ccccc1CN1CCCN(Cc2ccccc2N(C)C)C1c1ccncc1
inactive: Potency [2] | Potency [4] | Potency [5] | Potency [6] | Potency [7] | Potency [9]
active: Potency [1] 7.42 µM | Potency [10] 28200 nM | Potency [11] 28200 nM

COc1ccc(-c2cc3nccn3c(Nc3ncccc3C(N)=O)n2)cc1OC
inactive: Potency [2] | Potency [12] | Potency [4] | Potency [5] | Potency [6] | activity (max response) [10] -18.6% | Potency [11]
active: Potency [1] 0.206 µM

O=C(C1CC1)N1CC[C@@H](Cn2c(-c3ccc(-c4ccc5occc5c4)cc3)nc3cnccc32)C1
inactive: Potency [2] | Potency [12] | Potency [4] | Potency [5] | Potency [7] | Potency [8] | Potency [9]
active: Potency [1] 14.8 µM

Nc1cccc2c1C(=O)N(C1CCC(=O)NC1=O)C2=O (stereo not drawn)
inactive: Potency [1] | Potency [2] | Potency [12] | activity (max response) [10] 11.8% | Potency [11]
active: Potency [5] 14800 nM | Potency [6] 16600 nM

Cc1cccc(C)c1OCC(=O)N[C@@H](Cc1ccccc1)[C@@H](O)C[C@H](Cc1ccccc1)NC(=O)[C@H](C(C)C)N1CCCNC1=O
inactive: Potency [2] | Potency [12]
active: Potency [1] 23.7 µM | Potency [11] 16400 nM

COc1cc([C@@H]2c3cc4c(cc3[C@H](O)[C@H]3COC(=O)[C@@H]23)OCO4)cc(OC)c1OC
active: Potency [1] 0.372 µM | Potency [2] 418 nM | Potency [12] 526 nM | Potency [4] 332 nM | Potency [5] 469 nM | Potency [6] 372 nM | Potency [7] 296 nM | Potency [8] 296 nM | Potency [9] 264 nM | Potency [10] 631 nM | Potency [11] 501 nM

O=C1NC(=O)C(c2cnc3ccccn23)=C1c1cn2c3c(cc(F)cc13)CN(C(=O)N1CCCCC1)CC2
active: Potency [1] 51.7 nM and 372 nM | Potency [4] 588 nM | Potency [5] 5880 nM | Potency [8] 18.6 nM | Potency [9] 16.6 nM | Potency [11] 25100 nM
inactive: Potency [2] | Potency [12]

O=C(O)c1ccc2cc(-c3ccc(O)c(C45CC6CC(CC(C6)C4)C5)c3)ccc2c1
active: Potency [1] 0.417 µM | Potency [2] 1050 nM | Potency [4] 590 nM | Potency [5] 418 nM | Potency [6] 469 nM | Potency [7] 372 nM | Potency [8] 372 nM | Potency [9] 235 nM | Potency [11] 708 nM

COc1cc(C(C)C)c(Oc2cnc(NC(CO)CO)nc2N)cc1I
active: Potency [1] 14.8 µM
inactive: Potency [2] | Potency [3] | Potency [4] | Potency [5] | Potency [6] | Potency [7] | activity (max response) [10] -4% | Potency [11]

C=C(C)[C@@H]1CC[C@]2(C(=O)O)CC[C@]3(C)[C@H](CC[C@@H]4[C@@]5(C)CC[C@H](O)C(C)(C)[C@@H]5CC[C@]43C)[C@@H]12
inactive: Potency [2] | Potency [12] | Potency [4] | Potency [5] | Potency [6] | Potency [7] | activity (max response) [10] 19.8% | Potency [11]
active: Potency [1] 2.95 µM

Cc1nc2ccc(C(=O)N3CCC4(CC3)CC(=O)c3c(cnn3C(C)C)C4)cc2[nH]1
active: Potency [1] 20.9 µM
inactive: Potency [2] | Potency [12] | Potency [11]
